Test results: PubChem BioAssay
Results filed as inconclusive are left out. Activity calls are given as the source filed them.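 Rule for the calls, unless noted: active = binding below the plate cutoff, the plate median minus 3 SD, with a reading above zero; inconclusive = below the plate cutoff but reading exactly zero; inactive = the rest.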

Legend:
[1] = rapamycin-like changes in RPL19A-GFP expression – cell-based, S. cerevisiae, multiplex flow cytometry, primary screen (AID 1862; in the data active = percent of DMSO control GFP below about 86%;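 note: lower values mimic rapamycin by blocking the RPL19A rise seen in DMSO cells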); details: S. cerevisiae RPL19A-GFP strain, flow cytometry fluorescence, 3 h; at 10 µM; stronger effect = lower value
[2] = TOR pathway GLN3 branch reporter MEP2-GFP changes – S. cerevisiae, multiplex flow cytometry, primary screen (AID 1867;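 active = GFP response, as percent of the DMSO control, above the screen-wide mean plus 3 SD, about 139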;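 note: median GFP channel fluorescence of barcode-gated MEP2-GFP cells measured by flow cytometry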); details: S. cerevisiae MEP2-GFP strain, 3 h, at 10 µM, stronger effect = higher value, 100% means same as DMSO wells
[3] = TOR pathway RTG branch CIT2 reporter changes – S. cerevisiae, GFP fusion, multiplex flow cytometry, primary screen (AID 1870;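 active = percent response above a set limit, the screen-wide mean plus 3 SD, cut at about 130% in these data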;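 note: barcoded CIT2-GFP strain pooled with four other GFP strains with rapamycin as positive control; median GFP fluorescence per well over plate mean of DMSO wells so 100% = DMSO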); details: S. cerevisiae CIT2-GFP expression, 3 h, at 10 µM, stronger effect = higher value
[4] = TOR pathway LAP4-GFP level changes – S. cerevisiae, multiplex flow cytometry, primary screen (AID 1873;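 active = GFP signal, as percent of the solvent control, above the screen mean plus 3 SD, about 149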); details: S. cerevisiae LAP4-GFP expression, 3 h, at 10 µM, stronger effect = higher value
[5] = yeast AGP1-GFP level changes, GLN3 branch – cell-based, multiplex flow cytometry, S. cerevisiae, primary screen (AID 1887;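 active = GFP signal above the screen-wide mean plus 3 SD, that is over about 124.5% of the solvent control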;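 note: AGP1-GFP fusion strain of S. cerevisiae within a five-strain barcoded multiplex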); details: 3 h, at 10 µM, stronger effect = higher value
[6] = reduced mouse 2C T cell binding to pMHC/ICAM-1 vesicles – MLPCN validation set, flow cytometry, LFA-1/ICAM-1 modulator project, pilot screen (AID 2523;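 active = response below a set limit, under 55% cells CD8-positive and vesicle-bound, and CD8 cells' 90th-percentile brightness under 279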;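 for vesicle binding response: mean PE anti-B7-1 fluorescence of CD8+ cells relative to row control; 100% = QL9-loaded vesicles with DMSO vehicle in the same plate row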); details: 2C mouse CD8+ T cells, at 7 µM, stronger effect = lower value; double positive events: measured here: CD8+/vesicle+ event percentage
[7] = molecular target: Integrin beta-1 (Homo sapiens) + Integrin alpha-4 (Homo sapiens) (UniProt P13612+P05556); test: alpha4beta1 integrin LIBS antibody binding reduction – U937 cells, HUTS-21 mAb, flow cytometry, validation set, VLA-4 allosteric modulator project, pilot screen (AID 2674;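 active = inhibition above 50%, about 3 SD of the validation set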;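 note: antibody binding induced by the VLA-4 ligand LDV present at three times its Kd; 0% = LDV ligand with antibody and no compound and 100% = antibody without LDV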); details: HUTS-21 LIBS mAb binding, at 6.7 µM, stronger effect = higher value, binding induced by LDV ligand
Sequence of Integrin beta-1 (Homo sapiens) + Integrin alpha-4 (Homo sapiens) (P05556 whole entry, looked up): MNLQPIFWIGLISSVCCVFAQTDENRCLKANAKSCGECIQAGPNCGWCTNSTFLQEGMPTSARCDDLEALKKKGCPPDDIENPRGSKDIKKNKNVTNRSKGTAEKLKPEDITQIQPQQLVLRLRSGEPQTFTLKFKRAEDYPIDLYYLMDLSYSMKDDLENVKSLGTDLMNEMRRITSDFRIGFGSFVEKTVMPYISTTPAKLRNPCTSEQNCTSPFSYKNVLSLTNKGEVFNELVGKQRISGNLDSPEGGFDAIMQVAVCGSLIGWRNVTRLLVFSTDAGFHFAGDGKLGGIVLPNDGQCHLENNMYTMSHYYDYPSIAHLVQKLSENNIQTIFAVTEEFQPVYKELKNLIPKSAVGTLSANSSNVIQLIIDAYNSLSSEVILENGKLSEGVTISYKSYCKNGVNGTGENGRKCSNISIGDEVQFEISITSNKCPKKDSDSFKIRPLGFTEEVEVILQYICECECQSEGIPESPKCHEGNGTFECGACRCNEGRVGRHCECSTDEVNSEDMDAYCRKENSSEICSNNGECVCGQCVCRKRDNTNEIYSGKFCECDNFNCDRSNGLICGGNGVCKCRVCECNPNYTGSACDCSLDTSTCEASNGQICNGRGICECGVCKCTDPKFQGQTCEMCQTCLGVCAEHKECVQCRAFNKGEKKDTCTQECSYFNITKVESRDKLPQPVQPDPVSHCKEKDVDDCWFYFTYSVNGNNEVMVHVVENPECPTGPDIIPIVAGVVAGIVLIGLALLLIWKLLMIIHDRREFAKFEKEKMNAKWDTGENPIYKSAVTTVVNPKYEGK
Sequence of Integrin beta-1 (Homo sapiens) + Integrin alpha-4 (Homo sapiens) (P13612 whole entry, looked up): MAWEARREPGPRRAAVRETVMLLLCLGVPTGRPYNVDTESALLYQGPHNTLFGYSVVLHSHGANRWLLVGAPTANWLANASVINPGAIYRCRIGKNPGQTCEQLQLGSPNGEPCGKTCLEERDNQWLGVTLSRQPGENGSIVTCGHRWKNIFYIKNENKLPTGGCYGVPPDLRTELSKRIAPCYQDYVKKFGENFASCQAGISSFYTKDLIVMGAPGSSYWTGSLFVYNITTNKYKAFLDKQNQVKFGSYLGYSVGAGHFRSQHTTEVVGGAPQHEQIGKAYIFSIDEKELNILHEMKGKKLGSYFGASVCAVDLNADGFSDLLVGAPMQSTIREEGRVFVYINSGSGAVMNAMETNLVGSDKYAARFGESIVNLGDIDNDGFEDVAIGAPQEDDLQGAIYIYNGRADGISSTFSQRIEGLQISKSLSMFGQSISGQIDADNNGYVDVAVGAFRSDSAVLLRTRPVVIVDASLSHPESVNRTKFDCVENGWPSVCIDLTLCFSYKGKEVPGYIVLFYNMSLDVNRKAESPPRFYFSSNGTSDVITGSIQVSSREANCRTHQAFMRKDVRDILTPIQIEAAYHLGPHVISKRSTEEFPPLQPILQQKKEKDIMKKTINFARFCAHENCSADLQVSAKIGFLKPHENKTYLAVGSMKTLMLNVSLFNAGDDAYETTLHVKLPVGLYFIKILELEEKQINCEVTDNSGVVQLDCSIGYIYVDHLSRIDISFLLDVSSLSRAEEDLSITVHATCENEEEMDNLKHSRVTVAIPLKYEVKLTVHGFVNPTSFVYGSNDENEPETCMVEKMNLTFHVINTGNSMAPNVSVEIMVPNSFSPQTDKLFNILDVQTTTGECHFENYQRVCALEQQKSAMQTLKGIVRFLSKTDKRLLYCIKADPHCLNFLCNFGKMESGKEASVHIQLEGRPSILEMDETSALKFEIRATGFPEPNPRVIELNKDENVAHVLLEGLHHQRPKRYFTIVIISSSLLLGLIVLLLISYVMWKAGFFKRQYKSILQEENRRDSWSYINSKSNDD

[8] = calorie-restriction mimetic ROS inhibitors, yeast – validation compound set, pilot screen (AID 2706;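 active = superoxide response below 65% of plate, a cut near 3 SD across the whole screen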;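 note: yeast exposed to compound for one week at 30 degrees C before staining; 100% = mean of all compound wells on the same plate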); details: S. cerevisiae aging, superoxide DHE fluorescence; at 10 µM, stronger effect = lower value
[9] = molecular target: Beta-adrenergic receptor kinase 1 (Homo sapiens) (UniProt P25098); test: GRK2 binders displacing RNA aptamer, biochemical, validation, human GRK2, bead flow cytometry (AID 488806;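 active = aptamer binding inhibition above 30%, about 3 SD of noise from non-fluorescent compounds; inactive = inhibition at or below 30%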); details: bead-bound GRK2, FAM-aptamer displacement, at 10 µM, stronger effect = higher value
Sequence of Beta-adrenergic receptor kinase 1 (Homo sapiens) (P25098 whole entry, looked up): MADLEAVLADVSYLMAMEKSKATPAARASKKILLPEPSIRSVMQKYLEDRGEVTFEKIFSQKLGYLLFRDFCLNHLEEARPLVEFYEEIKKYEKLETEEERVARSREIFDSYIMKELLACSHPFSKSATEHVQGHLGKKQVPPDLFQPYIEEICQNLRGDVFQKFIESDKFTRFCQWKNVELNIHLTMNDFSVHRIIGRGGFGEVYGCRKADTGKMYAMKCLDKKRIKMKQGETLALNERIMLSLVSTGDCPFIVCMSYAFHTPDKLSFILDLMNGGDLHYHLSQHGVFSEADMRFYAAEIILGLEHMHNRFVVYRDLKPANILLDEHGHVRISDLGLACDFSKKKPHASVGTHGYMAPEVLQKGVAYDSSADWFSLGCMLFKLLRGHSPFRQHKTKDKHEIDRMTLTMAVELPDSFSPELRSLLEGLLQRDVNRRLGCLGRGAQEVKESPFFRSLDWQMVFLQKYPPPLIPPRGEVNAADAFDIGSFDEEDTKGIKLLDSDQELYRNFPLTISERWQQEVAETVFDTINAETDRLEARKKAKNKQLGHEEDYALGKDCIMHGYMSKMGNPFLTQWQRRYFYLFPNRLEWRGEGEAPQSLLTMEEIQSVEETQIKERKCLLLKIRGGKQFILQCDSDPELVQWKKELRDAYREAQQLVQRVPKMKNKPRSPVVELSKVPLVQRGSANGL

[10] = molecular target: AP-2 complex subunit beta (Homo sapiens) (UniProt P63010); test: beta-arrestin/AP2 interaction blockers – biochemical, validation set, GST-AP2 beads, flow cytometry, pilot screen (AID 504541;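 active = inhibition above 54%, about 3 SD of non-fluorescent compounds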;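 note: AP2 carries R879A mutation and is captured from E. coli lysate; bead-bound FITC arrestin peptide fluorescence measuring arrestin peptide binding to AP2; 0% = DMSO wells and 100% = excess unlabeled arrestin peptide control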); details: FITC arrestin peptide, at 10 µM, stronger effect = higher value, AP2 beta2 appendage fragment, R879A mutant
Sequence of AP-2 complex subunit beta (Homo sapiens) (P63010 whole entry, looked up, the tested form may be a part, one chain of several): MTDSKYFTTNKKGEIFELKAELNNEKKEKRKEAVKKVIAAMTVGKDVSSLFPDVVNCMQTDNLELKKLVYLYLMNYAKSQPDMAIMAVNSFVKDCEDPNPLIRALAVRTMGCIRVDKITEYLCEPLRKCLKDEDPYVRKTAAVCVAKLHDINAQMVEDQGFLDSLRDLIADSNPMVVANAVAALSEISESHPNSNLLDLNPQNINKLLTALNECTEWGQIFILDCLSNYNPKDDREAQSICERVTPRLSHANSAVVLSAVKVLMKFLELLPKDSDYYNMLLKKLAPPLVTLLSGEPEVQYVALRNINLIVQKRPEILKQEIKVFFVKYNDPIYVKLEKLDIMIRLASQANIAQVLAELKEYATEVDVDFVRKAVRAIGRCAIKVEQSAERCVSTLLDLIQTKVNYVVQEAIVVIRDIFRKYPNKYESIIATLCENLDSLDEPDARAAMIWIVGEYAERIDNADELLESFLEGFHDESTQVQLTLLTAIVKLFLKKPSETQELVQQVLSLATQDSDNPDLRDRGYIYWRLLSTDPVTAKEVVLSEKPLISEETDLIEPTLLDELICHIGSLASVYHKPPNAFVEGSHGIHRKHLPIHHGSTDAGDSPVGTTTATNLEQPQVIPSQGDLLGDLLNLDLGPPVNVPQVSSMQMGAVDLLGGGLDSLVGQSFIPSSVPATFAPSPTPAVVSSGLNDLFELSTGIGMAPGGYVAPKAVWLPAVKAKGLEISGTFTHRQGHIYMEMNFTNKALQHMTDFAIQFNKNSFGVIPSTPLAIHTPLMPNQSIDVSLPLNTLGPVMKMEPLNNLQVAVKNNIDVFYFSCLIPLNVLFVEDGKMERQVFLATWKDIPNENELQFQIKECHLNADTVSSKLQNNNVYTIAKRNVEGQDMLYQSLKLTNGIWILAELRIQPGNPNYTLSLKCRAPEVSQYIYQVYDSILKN

[11] = cytosolic pH regulators acting via V-ATPase – S. cerevisiae, pHLuorin, HTS validation (AID 504600; in the data active = response above about 15%;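 note: plate controls were DMSO for no effect and reference compound for full effect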); details: V-ATPase proton transport, at 10 µM, stronger effect = higher value
[12] = test system: anti-desmoglein-3 scFv antibody binding to human DSG3; test: blockers of pathogenic pemphigus antibody–desmoglein-3 binding – biochemical, validation compound set, bead-based, flow cytometry, pilot screen (AID 588368); details: Protein G beads, DSG3-Fc, scFv-GFP binding, at 10 µM, stronger effect = lower value;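 note: signal is the median channel fluorescence of bead-bound GFP antibody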
[13] = Nile Red efflux blockade in pump-expressing yeast – validation compound set, multiplex, phenotypic, pilot screen (AID 588506;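 active = efflux inhibition above 0.42, the validation set average plus 4 SD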;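 note: Nile Red retained in cells so higher fluorescence means more efflux inhibition; 0 = negative control wells and 1 = enniatin B 25 µM full block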); details: S. cerevisiae pump-expressing triplex, Nile Red efflux flow cytometry; at 10 µM; stronger effect = higher value; the pumps come from Candida albicans
[14] = molecular target: ATP-binding cassette sub-family B member 6 (Homo sapiens) (UniProt Q9NP58); test: blockers of ABCB6-driven porphyrin uptake – K562-ABCB6 cells, flow cytometry, validation set, pilot screen (AID 588550;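 active = inhibition above the screen-wide mean plus 3 SD, about 51%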;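 note: 0% = DMSO wells and 100% = benzethonium chloride 70 µM positive control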); details: K562-ABCB6 porphyrin accumulation, 1 h, at 10 µM, stronger effect = higher value
Sequence of ATP-binding cassette sub-family B member 6 (Homo sapiens) (Q9NP58 whole entry, looked up): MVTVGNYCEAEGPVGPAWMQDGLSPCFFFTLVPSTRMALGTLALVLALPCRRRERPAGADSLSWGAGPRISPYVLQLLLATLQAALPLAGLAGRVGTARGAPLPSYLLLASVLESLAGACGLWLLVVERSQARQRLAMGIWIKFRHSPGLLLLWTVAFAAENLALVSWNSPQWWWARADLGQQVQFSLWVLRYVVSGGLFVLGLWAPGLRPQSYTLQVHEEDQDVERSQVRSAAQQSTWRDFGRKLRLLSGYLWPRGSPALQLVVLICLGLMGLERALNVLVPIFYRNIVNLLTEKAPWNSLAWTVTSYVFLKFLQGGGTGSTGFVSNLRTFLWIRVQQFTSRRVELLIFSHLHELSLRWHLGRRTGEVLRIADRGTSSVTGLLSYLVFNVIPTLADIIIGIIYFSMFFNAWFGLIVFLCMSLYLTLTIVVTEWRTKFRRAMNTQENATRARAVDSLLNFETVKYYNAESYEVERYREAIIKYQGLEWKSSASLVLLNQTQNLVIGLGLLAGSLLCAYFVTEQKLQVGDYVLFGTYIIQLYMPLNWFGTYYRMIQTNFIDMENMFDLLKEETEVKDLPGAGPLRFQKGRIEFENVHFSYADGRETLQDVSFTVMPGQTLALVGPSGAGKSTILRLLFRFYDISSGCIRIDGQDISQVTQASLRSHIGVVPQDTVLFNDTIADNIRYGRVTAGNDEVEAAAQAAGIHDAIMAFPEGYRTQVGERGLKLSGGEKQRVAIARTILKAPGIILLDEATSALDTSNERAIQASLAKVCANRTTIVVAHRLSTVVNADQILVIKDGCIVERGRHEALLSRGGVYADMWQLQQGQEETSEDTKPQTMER

[15] = AML differentiation inducers, ER-HoxA9 marrow cells – cell-based, GFP/MAC1 double positive, flow cytometry, validation set, primary screen (AID 588685;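 active = differentiation response of at least 50%, scaled between solvent and reference control, from cells with both markers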;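 note: compound exposure lasts four days before antibody staining and flow analysis; 0% = DMSO wells and 100% = 5 µM fulvestrant positive control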); details: stronger effect = higher value, normalized: vehicle 0, fulvestrant 100

Structure (SMILES) | percent of DMSO control GFP [1] | GFP response vs DMSO [2] | percent response of DMSO control [3] | GFP response vs DMSO [4] | GFP response, % of DMSO [5] | double positive events [6] [%] | vesicle binding response [6] | inhibition [7] | superoxide response (% of plate) [8] | aptamer binding inhibition [9] | inhibition [10] | response [11] | binding (% of control) [12] | efflux inhibition (fraction of control) [13] | inhibition [14] | differentiation response [15]
CCCN(CCC)S(=O)(=O)c1ccc(C(=O)O)cc1 | 101% (inactive) | 107% (inactive) | 96.9% (inactive) | 124% (inactive) | 104% (inactive) | 56.2 | 170% (inactive) | 1.62% (inactive) | 104% (inactive) | 1% (inactive) | -3.49% (inactive) | 0.87% (inactive) | 99.3% (inactive) | -0.05 (inactive) | 4% (inactive) | -24.4% (inactive)
CC(C)Cc1cc(C(=O)N2CCC(N3CCC(C(=O)N4CCCC4)CC3)CC2)n[nH]1 | 100% (inactive) | 89.7% (inactive) | 109% (inactive) | 96.4% (inactive) | 102% (inactive) | 47.5 | 191% (inactive) | -2.11% (inactive) | 102% (inactive) | -3% (inactive) | 3.03% (inactive) | 1.07% (inactive) | 107% (inactive) | -0.16 (inactive) | 3% (inactive) | -27.6% (inactive)
O=C(O)c1cccnc1 | 103% (inactive) | 105% (inactive) | 96.9% (inactive) | 101% (inactive) | 105% (inactive) | 54.3 | 137% (inactive) | 13.8% (inactive) | 94.8% (inactive) | 4% (inactive) | -4.36% (inactive) | 4.12% (inactive) | 101% (inactive) | 0.29 (inactive) | 16% (inactive) | 20.8% (inactive)
CC[N+](C)(CC)CCOC(=O)C(O)(c1ccccc1)C1CCCCC1 (stereo not given) | 101% (inactive) | 103% (inactive) | 105% (inactive) | 105% (inactive) | 103% (inactive) | 57.8 | 175% (inactive) | -32.9% (inactive) | 102% (inactive) | -3% (inactive) | -1.88% (inactive) | 6.06% (inactive) | 98.5% (inactive) | -0.01 (inactive) | -1% (inactive) | 0% (inactive)
O=C(O)/C=C/c1ccc(O)c(O)c1 | 101% (inactive) | 104% (inactive) | 106% (inactive) | 95.4% (inactive) | 99.9% (inactive) | 52.4 | 173% (inactive) | 23.1% (inactive) | 106% (inactive) | 8% (inactive) | 4.2% (inactive) | -0.83% (inactive) | 95.4% (inactive) | 0.18 (inactive) | 4% (inactive) | -0.2% (inactive)
COc1ccc(OC)c(-c2oc3ccccc3c(=O)c2O)c1 | 102% (inactive) | 96.9% (inactive) | 96.9% (inactive) | 110% (inactive) | 101% (inactive) | 57 | 182% (inactive) | -8.64% (inactive) | 102% (inactive) | 2% (inactive) | -1.44% (inactive) | 5.05% (inactive) | 97.5% (inactive) | -0.01 (inactive) | -4% (inactive) | -26% (inactive)
COc1cccc2c1C(=O)O/C2=C/c1ccc2c(c1)OCO2 | 95.2% (inactive) | 103% (inactive) | 93% (inactive) | 92.3% (inactive) | 83.8% (inactive) | 64.2 | 177% (inactive) | -3.04% (inactive) | 106% (inactive) | 1% (inactive) | -5.67% (inactive) | -7.76% (inactive) | 99.8% (inactive) | -0.35 (inactive) | 8% (inactive) | -24.4% (inactive)
CN1CCCC(OC(=O)c2ccc3c(c2)OCCO3)C1 (stereo not given) | 101% (inactive) | 106% (inactive) | 108% (inactive) | 82.3% (inactive) | 96.3% (inactive) | 58.8 | 175% (inactive) | -8.64% (inactive) | 100% (inactive) | 0% (inactive) | 2.71% (inactive) | -2.88% (inactive) | 96% (inactive) | 0.41 (inactive) | 8% (inactive) | 1.41% (inactive)
CC(=O)Oc1cc(C(C)C)c(OCCN(C)C)cc1C | 103% (inactive) | 104% (inactive) | 94.9% (inactive) | 97.4% (inactive) | 99.9% (inactive) | 52.8 | 152% (inactive) | -0.24% (inactive) | 106% (inactive) | 6% (inactive) | -9.83% (inactive) | 8.27% (inactive) | 95.2% (inactive) | 0.1 (inactive) | 10% (inactive) | 19.2% (inactive)
c1ccc2c3c(c(CN4CCCCC4)cc2c1)COC3 | 109% (inactive) | 116% (inactive) | 127% (active) | 122% (inactive) | 104% (inactive) | 38 | 176% (inactive) | -8.64% (inactive) | 116% (inactive) | -6% (inactive) | -17.7% (inactive) | 4.2% (inactive) | 107% (inactive) | -0.12 (inactive) | 11% (inactive) | -14.7% (inactive)
